Laboratory results published in PubChem BioAssay.
Results filed as inconclusive are left out. The source made the active and inactive calls.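 The calls were made as follows, unless noted: active = GFP response above 150% of the DMSO control; inconclusive = fewer than 70 events counted in any yeast strain; inactive = the rest.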

Tests used:
[1] = yeast TOR pathway RPL19A-GFP modulators, primary screen, cell-based, S. cerevisiae, multiplex flow cytometry (AID 1862; in the data active = percent of DMSO control GFP below about 86%;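 also: lower values mimic rapamycin by blocking the RPL19A rise seen in DMSO cells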); details: S. cerevisiae RPL19A-GFP strain, flow cytometry fluorescence, 3 h; at 10 µM; stronger effect = lower value
[2] = modulators of MEP2-GFP levels in yeast, primary screen, S. cerevisiae, multiplex flow cytometry (AID 1867;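 active = GFP response, as percent of the DMSO control, above the screen-wide mean plus 3 SD, about 139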;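 also: median GFP channel fluorescence of barcode-gated MEP2-GFP cells measured by flow cytometry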); details: S. cerevisiae MEP2-GFP strain, 3 h, at 10 µM, stronger effect = higher value, 100% means same as DMSO wells
[3] = modulators of CIT2-GFP expression in yeast, primary screen, S. cerevisiae, GFP fusion, multiplex flow cytometry (AID 1870;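 active = percent response above a set limit, the screen-wide mean plus 3 SD, cut at about 130% in these data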;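 also: barcoded CIT2-GFP strain pooled with four other GFP strains with rapamycin as positive control; median GFP fluorescence per well over plate mean of DMSO wells so 100% = DMSO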); details: 3 h, at 10 µM, stronger effect = higher value
[4] = modulators of LAP4-GFP expression in yeast, primary screen, S. cerevisiae, multiplex flow cytometry (AID 1873;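 active = GFP signal, as percent of the solvent control, above the screen mean plus 3 SD, about 149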); details: 3 h, at 10 µM, stronger effect = higher value
[5] = modulators of AGP1-GFP expression in yeast TOR pathway, primary screen, cell-based, multiplex flow cytometry, S. cerevisiae (AID 1887;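 active = GFP signal above the screen-wide mean plus 3 SD, that is over about 124.5% of the solvent control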;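 also: AGP1-GFP fusion strain of S. cerevisiae within a five-strain barcoded multiplex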); details: 3 h, at 10 µM, stronger effect = higher value
[6] = RPL19A-GFP modulators, yeast TOR pathway, confirmation, cell-based, S. cerevisiae, flow cytometry, cherry picks, mother/daughter gates (AID 2270;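 active = GFP response below 50% of the DMSO control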); details: S. cerevisiae RPL19A-GFP strain, 3 h, at 10 µM, stronger effect = lower value, 100 = same GFP as DMSO wells
[7] = LAP4-GFP expression modulators in yeast, confirmation, cell-based, cherry picks, flow cytometry, mother/daughter gates (AID 2271);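 also: ratio of sample to DMSO plate mean so 100% equals DMSO level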; details: S. cerevisiae LAP4-GFP strain, 3 h, at 10 µM, stronger effect = higher value, 100 means same as DMSO control
[8] = modulators of MEP2-GFP levels in yeast, confirmation, S. cerevisiae, flow cytometry GFP, cherry picks (AID 2272;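 active = GFP response above 150% of the DMSO control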;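 also: ratio of well signal to plate DMSO mean so 100% equals DMSO level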); details: S. cerevisiae MEP2-GFP strain, 3 h, at 10 µM, stronger effect = higher value
[9] = modulators of CIT2-GFP expression in yeast, confirmation, S. cerevisiae, GFP fusion, cherry picks, mother/daughter gates (AID 2274;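 active = GFP response above 150% of the DMSO level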); details: S. cerevisiae CIT2-GFP strain, flow cytometry, 3 h, at 10 µM, stronger effect = higher value
[10] = inhibitors of CD8+ T cell-vesicle binding, pilot screen, LFA-1/ICAM-1 modulator project, MLPCN validation set, flow cytometry (AID 2523;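 active = response below a set limit, under 55% cells CD8-positive and vesicle-bound, and CD8 cells' 90th-percentile brightness under 279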;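 as to vesicle binding response: mean PE anti-B7-1 fluorescence of CD8+ cells relative to row control; 100% = QL9-loaded vesicles with DMSO vehicle in the same plate row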); details: 2C mouse CD8+ T cells, at 7 µM, stronger effect = lower value; double positive events: measured here: CD8+/vesicle+ event percentage
[11] = target: Integrin beta-1 (Homo sapiens) + Integrin alpha-4 (Homo sapiens) (UniProt P13612+P05556); assay: inhibition of HUTS-21 binding to VLA-4, pilot screen, VLA-4 allosteric modulator project, U937 cells, HUTS-21 mAb, flow cytometry, validation set (AID 2674;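 active = inhibition above 50%, about 3 SD of the validation set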;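 also: antibody binding induced by the VLA-4 ligand LDV present at three times its Kd; 0% = LDV ligand with antibody and no compound and 100% = antibody without LDV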); details: HUTS-21 LIBS mAb binding, at 6.7 µM, stronger effect = higher value, binding induced by LDV ligand
[12] = superoxide lowering in aged yeast cells, pilot screen, validation compound set (AID 2706;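 active = superoxide response below 65% of plate, a cut near 3 SD across the whole screen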;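 also: yeast exposed to compound for one week at 30 degrees C before staining; 100% = mean of all compound wells on the same plate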); details: S. cerevisiae aging, superoxide DHE fluorescence; at 10 µM; stronger effect = lower value
[13] = target: Beta-adrenergic receptor kinase 1 (Homo sapiens) (UniProt P25098); assay: GRK2 binders displacing RNA aptamer, biochemical, validation, human GRK2, bead flow cytometry (AID 488806;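 active = aptamer binding inhibition above 30%, about 3 SD of noise from non-fluorescent compounds; inactive = inhibition at or below 30%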); details: bead-bound GRK2, FAM-aptamer displacement, at 10 µM, stronger effect = higher value
[14] = target: Beta-2 adrenergic receptor (Homo sapiens) (UniProt P07550); assay: beta2AR agonists driving receptor internalization, pilot screen, cell-based, FAP fluorogen, flow cytometry, validation set (AID 504459;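 active = percent response above 42, roughly 3 SD of non-fluorescent test compounds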;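 also: agonist-driven loss of surface beta2AR via internalization measured by FAP dye flow cytometry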); details: Am2.2-beta2AR cells, FAP surface receptor flow cytometry; at 10 µM; stronger effect = higher value
[15] = target: AP-2 complex subunit beta (Homo sapiens) (UniProt P63010); assay: inhibitors of arrestin peptide binding to AP2, pilot screen, biochemical, validation set, GST-AP2 beads, flow cytometry (AID 504541;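 active = inhibition above 54%, about 3 SD of non-fluorescent compounds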;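 also: AP2 carries R879A mutation and is captured from E. coli lysate; bead-bound FITC arrestin peptide fluorescence measuring arrestin peptide binding to AP2; 0% = DMSO wells and 100% = excess unlabeled arrestin peptide control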); details: FITC arrestin peptide, at 10 µM, stronger effect = higher value, AP2 beta2 appendage fragment, R879A mutant
[16] = yeast V-ATPase proton transport modulators, S. cerevisiae, pHLuorin, HTS validation (AID 504600; in the data active = response above about 15%;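 also: plate controls were DMSO for no effect and reference compound for full effect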); details: S. cerevisiae pHLuorin cytosolic pH, at 10 µM, stronger effect = higher value
[17] = system: anti-desmoglein-3 scFv antibody binding to human DSG3; assay: inhibitors of anti-DSG3 scFv binding to DSG3, pilot screen, biochemical, validation compound set, bead-based, flow cytometry (AID 588368;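 active = binding below the plate cutoff, the plate median minus 3 SD, with a reading above zero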;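 also: signal is the median channel fluorescence of bead-bound GFP antibody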); details: Protein G beads, DSG3-Fc, scFv-GFP binding, at 10 µM, stronger effect = lower value
[18] = inhibitors of fungal efflux pumps CDR1, CDR2, MDR1, pilot screen, validation compound set, multiplex, phenotypic (AID 588506;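 active = efflux inhibition above 0.42, the validation set average plus 4 SD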;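 also: Nile Red retained in cells so higher fluorescence means more efflux inhibition; 0 = negative control wells and 1 = enniatin B 25 µM full block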); details: S. cerevisiae pump-expressing triplex, Nile Red efflux flow cytometry; at 10 µM; stronger effect = higher value; the pumps come from Candida albicans
[19] = target: ATP-binding cassette sub-family B member 6 (Homo sapiens) (UniProt Q9NP58); assay: ABCB6 transporter inhibitors, pilot screen, K562-ABCB6 cells, flow cytometry, validation set (AID 588550;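 active = inhibition above the screen-wide mean plus 3 SD, about 51%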;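 also: 0% = DMSO wells and 100% = benzethonium chloride 70 µM positive control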); details: K562-ABCB6 porphyrin accumulation, 1 h, at 10 µM, stronger effect = higher value
[20] = promoters of myeloid differentiation in arrested cells, primary screen, cell-based, GFP/MAC1 double positive, flow cytometry, validation set (AID 588685;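 active = differentiation response of at least 50%, scaled between solvent and reference control, from cells with both markers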;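 also: compound exposure lasts four days before antibody staining and flow analysis; 0% = DMSO wells and 100% = 5 µM fulvestrant positive control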); details: ER-HoxA9 marrow cells, stronger effect = higher value, normalized: vehicle 0, fulvestrant 100
[21] = measured here: daughter cell gate
[22] = measured here: mother cell gate
[23] = measured here: daughter cell gate response
[24] = measured here: mother cell gate response

Sequence of Integrin beta-1 (Homo sapiens) + Integrin alpha-4 (Homo sapiens) (P05556 whole entry, looked up): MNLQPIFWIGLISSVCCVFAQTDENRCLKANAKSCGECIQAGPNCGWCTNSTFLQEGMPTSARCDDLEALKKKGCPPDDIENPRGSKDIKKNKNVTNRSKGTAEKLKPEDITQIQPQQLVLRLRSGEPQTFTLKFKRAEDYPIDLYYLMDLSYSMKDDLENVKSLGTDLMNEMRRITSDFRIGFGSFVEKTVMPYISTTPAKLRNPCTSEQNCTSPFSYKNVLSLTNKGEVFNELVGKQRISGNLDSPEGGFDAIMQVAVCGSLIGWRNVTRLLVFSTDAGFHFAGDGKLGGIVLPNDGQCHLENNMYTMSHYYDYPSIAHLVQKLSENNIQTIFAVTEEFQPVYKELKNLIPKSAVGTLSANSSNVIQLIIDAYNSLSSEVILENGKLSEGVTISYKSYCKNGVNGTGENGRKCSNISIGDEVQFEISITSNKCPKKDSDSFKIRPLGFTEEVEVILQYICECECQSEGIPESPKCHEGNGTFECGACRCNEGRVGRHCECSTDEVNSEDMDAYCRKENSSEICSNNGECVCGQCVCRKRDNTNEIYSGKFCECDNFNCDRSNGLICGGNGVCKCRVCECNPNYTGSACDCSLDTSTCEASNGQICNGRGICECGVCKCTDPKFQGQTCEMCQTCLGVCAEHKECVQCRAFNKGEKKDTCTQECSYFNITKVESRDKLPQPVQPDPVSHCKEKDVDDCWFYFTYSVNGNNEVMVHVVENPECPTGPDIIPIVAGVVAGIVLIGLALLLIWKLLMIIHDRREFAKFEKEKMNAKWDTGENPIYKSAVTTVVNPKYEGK
Sequence of Integrin beta-1 (Homo sapiens) + Integrin alpha-4 (Homo sapiens) (P13612 whole entry, looked up): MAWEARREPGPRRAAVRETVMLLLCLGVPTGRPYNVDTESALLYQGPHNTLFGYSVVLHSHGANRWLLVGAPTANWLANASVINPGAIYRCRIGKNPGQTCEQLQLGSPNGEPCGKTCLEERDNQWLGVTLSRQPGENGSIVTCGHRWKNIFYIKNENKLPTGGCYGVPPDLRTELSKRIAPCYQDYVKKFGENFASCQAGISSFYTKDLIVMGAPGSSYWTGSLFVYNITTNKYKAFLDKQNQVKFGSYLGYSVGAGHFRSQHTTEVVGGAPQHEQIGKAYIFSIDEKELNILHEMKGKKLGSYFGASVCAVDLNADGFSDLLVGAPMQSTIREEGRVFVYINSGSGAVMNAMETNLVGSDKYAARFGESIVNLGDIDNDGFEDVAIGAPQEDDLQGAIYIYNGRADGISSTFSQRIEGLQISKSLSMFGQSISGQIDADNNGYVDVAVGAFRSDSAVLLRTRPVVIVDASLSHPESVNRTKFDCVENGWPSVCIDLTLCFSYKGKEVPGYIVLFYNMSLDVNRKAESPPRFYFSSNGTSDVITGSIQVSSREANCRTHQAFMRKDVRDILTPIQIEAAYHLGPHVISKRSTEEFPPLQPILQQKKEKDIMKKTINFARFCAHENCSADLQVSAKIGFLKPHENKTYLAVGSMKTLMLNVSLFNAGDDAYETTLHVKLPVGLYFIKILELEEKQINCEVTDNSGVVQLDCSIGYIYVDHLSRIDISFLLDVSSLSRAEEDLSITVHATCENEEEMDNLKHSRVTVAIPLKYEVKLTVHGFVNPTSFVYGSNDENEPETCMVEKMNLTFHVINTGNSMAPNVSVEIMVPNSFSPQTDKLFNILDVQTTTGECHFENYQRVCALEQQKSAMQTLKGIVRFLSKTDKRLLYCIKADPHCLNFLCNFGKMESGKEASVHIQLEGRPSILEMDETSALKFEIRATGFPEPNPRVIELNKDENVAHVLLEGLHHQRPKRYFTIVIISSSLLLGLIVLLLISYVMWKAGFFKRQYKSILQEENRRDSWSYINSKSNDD
Sequence of Beta-2 adrenergic receptor (Homo sapiens) (P07550 whole entry, looked up): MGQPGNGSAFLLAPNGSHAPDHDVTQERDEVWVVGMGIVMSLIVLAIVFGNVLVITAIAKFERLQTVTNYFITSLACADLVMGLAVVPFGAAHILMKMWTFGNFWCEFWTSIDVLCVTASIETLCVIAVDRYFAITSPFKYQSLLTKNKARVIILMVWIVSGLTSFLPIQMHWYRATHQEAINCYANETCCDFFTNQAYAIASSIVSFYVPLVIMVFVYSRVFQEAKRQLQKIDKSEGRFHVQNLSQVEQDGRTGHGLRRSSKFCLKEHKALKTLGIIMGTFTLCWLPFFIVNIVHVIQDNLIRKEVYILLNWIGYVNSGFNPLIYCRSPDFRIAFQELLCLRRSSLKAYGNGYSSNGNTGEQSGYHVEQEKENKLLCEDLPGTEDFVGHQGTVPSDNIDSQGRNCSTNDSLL
Sequence of AP-2 complex subunit beta (Homo sapiens) (P63010 whole entry, looked up, the tested form may be a part, one chain of several): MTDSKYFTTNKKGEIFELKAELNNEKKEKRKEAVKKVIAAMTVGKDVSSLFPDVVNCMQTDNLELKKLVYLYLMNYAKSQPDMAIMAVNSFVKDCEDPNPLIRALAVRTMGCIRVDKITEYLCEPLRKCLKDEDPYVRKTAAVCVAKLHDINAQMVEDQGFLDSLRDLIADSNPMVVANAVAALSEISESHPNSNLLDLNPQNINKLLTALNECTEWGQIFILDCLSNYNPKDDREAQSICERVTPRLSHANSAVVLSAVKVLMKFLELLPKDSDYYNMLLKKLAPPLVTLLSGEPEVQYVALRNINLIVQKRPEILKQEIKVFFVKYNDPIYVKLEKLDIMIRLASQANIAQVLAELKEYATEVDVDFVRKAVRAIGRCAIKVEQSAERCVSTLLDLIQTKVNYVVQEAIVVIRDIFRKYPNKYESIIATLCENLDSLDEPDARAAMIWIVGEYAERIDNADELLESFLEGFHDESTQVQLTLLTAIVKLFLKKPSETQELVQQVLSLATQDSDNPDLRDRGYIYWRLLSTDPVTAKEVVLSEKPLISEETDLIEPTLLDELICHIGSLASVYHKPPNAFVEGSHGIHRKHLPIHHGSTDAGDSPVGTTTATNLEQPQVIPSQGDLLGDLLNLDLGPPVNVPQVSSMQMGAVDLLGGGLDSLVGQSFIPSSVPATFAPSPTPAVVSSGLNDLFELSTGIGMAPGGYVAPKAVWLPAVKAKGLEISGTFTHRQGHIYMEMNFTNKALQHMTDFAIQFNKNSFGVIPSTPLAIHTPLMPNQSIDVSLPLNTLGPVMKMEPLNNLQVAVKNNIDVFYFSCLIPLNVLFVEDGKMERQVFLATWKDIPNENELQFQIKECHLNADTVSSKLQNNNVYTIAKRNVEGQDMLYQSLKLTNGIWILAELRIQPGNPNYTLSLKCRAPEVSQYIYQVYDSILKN
Sequence of ATP-binding cassette sub-family B member 6 (Homo sapiens) (Q9NP58 whole entry, looked up): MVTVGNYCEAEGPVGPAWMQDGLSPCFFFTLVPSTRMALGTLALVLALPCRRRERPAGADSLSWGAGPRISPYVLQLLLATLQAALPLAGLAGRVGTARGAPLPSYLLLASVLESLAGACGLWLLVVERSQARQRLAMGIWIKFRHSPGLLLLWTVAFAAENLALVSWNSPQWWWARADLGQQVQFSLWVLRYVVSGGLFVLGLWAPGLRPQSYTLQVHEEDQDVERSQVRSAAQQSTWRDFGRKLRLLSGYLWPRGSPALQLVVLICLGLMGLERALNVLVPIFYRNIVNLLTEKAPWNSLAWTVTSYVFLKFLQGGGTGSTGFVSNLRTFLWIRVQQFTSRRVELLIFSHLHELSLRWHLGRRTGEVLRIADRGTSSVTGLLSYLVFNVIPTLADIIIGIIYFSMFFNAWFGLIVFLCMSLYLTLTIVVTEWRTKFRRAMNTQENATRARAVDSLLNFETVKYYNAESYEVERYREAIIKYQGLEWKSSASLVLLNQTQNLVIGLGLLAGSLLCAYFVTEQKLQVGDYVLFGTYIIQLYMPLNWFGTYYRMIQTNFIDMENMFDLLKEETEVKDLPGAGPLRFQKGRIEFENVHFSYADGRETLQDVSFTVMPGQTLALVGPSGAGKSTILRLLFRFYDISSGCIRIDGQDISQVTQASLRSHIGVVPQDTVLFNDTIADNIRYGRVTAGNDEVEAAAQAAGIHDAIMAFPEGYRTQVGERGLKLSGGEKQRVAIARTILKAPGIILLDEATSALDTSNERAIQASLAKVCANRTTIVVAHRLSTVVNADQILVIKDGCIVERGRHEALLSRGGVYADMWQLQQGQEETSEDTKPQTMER
Sequence of Beta-adrenergic receptor kinase 1 (Homo sapiens) (P25098 whole entry, looked up): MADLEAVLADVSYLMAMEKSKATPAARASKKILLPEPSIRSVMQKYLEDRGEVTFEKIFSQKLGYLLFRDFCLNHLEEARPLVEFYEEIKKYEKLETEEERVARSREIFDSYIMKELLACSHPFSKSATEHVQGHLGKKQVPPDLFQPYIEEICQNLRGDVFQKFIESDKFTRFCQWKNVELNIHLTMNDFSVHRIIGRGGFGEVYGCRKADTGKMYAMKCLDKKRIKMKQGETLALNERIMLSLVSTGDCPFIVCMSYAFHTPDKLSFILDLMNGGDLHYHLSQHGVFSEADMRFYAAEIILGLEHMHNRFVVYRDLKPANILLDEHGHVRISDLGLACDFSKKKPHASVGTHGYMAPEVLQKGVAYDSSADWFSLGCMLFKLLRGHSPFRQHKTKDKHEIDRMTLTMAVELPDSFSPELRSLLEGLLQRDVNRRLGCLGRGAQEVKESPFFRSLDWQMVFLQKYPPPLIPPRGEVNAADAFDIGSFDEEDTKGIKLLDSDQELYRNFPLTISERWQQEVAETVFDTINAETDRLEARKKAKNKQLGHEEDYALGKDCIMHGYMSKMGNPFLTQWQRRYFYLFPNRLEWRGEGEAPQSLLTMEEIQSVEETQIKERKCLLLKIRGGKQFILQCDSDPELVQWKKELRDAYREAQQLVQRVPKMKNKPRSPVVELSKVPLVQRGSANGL

COc1ccc(-c2noc(-c3ccccc3-c3ccccc3)n2)cc1
97.4%: GFP response, % of DMSO [9, 21]
96.8%: GFP response vs DMSO [6, 22] | GFP response, % of DMSO [9, 22]
95.9%: GFP response relative to DMSO [7, 23]
56.5%: double positive events [10]
92.9%: GFP response vs DMSO [6, 21]
active: GFP response vs DMSO [2] 142%
97.3%: GFP response relative to DMSO [7, 24]
inactive: percent of DMSO control GFP [1] 91.1% | percent response of DMSO control [3] 114% | GFP response vs DMSO [4] 81.4% | GFP response, % of DMSO [5] 86.3% | GFP response vs DMSO [6] 95.6% | GFP response relative to DMSO [7] 95.7% | GFP response vs DMSO [8] 107% | GFP response, % of DMSO [9] 97.3% | vesicle binding response [10] 138% | inhibition [11] -15.8% | superoxide response (% of plate) [12] 94.3% | aptamer binding inhibition [13] 8% | response [14] 3.77% | inhibition [15] 19.4% | response [16] -3.56% | binding (% of control) [17] 100% | efflux inhibition (fraction of control) [18] 0.19 | inhibition [19] 6% | differentiation response [20] -1.64%

CC(=O)OCC(=O)[C@@]1(O)CC[C@H]2[C@@H]3CCC4=CC(=O)CC[C@]4(C)[C@H]3[C@@H](O)C[C@@]21C
inactive: percent of DMSO control GFP [1] 101% | GFP response vs DMSO [2] 104% | percent response of DMSO control [3] 96.6% | GFP response vs DMSO [4] 97.3% | GFP response, % of DMSO [5] 103% | GFP response vs DMSO [6] 95.8% | GFP response relative to DMSO [7] 96.7% | GFP response vs DMSO [8] 100% | GFP response, % of DMSO [9] 99.7% | vesicle binding response [10] 4910% | inhibition [11] -4.6% | superoxide response (% of plate) [12] 101% | aptamer binding inhibition [13] -1% | response [14] 6.11% | inhibition [15] -11.1% | response [16] 2.08% | binding (% of control) [17] 98.4% | efflux inhibition (fraction of control) [18] -0.26 | inhibition [19] -2% | differentiation response [20] -1.71%
99.2%: GFP response relative to DMSO [7, 23]
101%: GFP response, % of DMSO [9, 21]
97.1%: GFP response vs DMSO [6, 21]
62.5%: double positive events [10]
97.7%: GFP response vs DMSO [6, 22]
95.1%: GFP response relative to DMSO [7, 24]
98.5%: GFP response, % of DMSO [9, 22]
